In PubChem BioAssay (EPA / NIEHS):
A structure can be active in one record and inactive in another. Calls of active or inactive are those of the source. Rule for the calls: active = hit-call score of the fitted dose curve at least 0.9, where 1 is the maximum; inactive = score below 0.9.

Assays:
Details in all cases: primary human B cells with PBMC
[1] = BSK_BT_PBMCCytotoxicity: PBMC Cytotoxicity Assessment in the BioMAP Diversity Plus: BT Assay (AID 2284225);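 note: PBMC viability measured by Alamar Blue dye reduction fluorescence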
Method in brief: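 Viability by Alamar Blue reduction (6 h, ex/em 546/580 nm) after 90 h culture of SEB/TSST-1-activated PBMC (20 ng/mL each) given compound 1 h before activation. DMSO served as baseline for curve fitting.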

[2] = read-out: Secreted IgG (sIgG), gene 3500; assay: BSK_BT_sIgG: BioMAP Diversity Plus: BT Assay for Secreted IgG (sIgG) Biomarker Activity (AID 2284226)
Method in brief: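 Cells (B cells with peripheral blood mononuclear cells) are dosed, cultured 24 h, then supernatant IgG is measured by ELISA. DMSO serves as negative control; curves are fitted for signal increase.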

[3] = read-out: Interleukin 6 (IL6), IL6 (gene 3569); assay: BSK_BT_xIL6: BioMAP Diversity Plus: BT Assay for Interleukin 6 (IL6) Biomarker Activity (AID 2284228)
Method in brief: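 B cells and peripheral blood mononuclear cells (human primary co-culture) were dosed with chemical, and after 24 h IL-6 released into the medium was measured by Luminex xMAP. Responses were analysed as gain of signal over DMSO control.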

Structure (SMILES)	outcome [1]	outcome [2]	outcome [3]	AC50 [1]	AC50 [2]	AC50 [3]
CCCCOCCOP(=O)(OCCOCCCC)OCCOCCCC	inactive	inactive	inactive			
O=c1ssc(Cl)c1Cl				6.76 µM (active)	3.62 µM (active)	6.42 µM (active)
O=C(O)C(F)(F)C(F)(F)C(=O)O	inactive	inactive	inactive			
OCC(F)(F)OC(F)(F)C(F)(F)OC(F)(F)C(F)(F)OC(F)(F)CO	inactive		inactive		30 µM (active)	38.4 µM (active)
Cc1c([N+](=O)[O-])cc2c(c1[N+](=O)[O-])C(C)(C)CC2(C)C			inactive	33.2 µM (active)	20 µM (active)	
O=S1(=O)OCC2C(CO1)C1(Cl)C(Cl)=C(Cl)C2(Cl)C1(Cl)Cl (stereo unspecified)				32.9 µM (active)	1.55 µM (active)	33 µM (active)
CCOP(=S)(OCC)SCSc1ccc(Cl)cc1	inactive		inactive		20 µM (active)	
N#Cc1cc([N+](=O)[O-])ccc1N	inactive	inactive	inactive			
COP(N)(=S)OC	inactive	inactive	inactive			
CCOP(=S)(OCC)SCS(=O)(=O)CC	inactive	inactive	inactive			
